PubChem BioAssay AID2590 (National Center for Advancing Translational Sciences (NCATS), 2010)
“And” between values parts separate entries of the source, which are not always exact repeats. Equal values may be shown once. Results filed as inconclusive are left out. The source made the active and inactive calls. Calls come from the whole dose curve; as a rule, active = well fitted curve in the direction sought with a large enough effect; inconclusive = small, poorly fitted or top-dose-only effect, or another doubt; inactive = no such curve, though single readings can be large or run the other way.

Target: Lysosomal acid glucosylceramidase (Homo sapiens) (UniProt P04062)
Test: qHTS Assay for Inhibitors and Activators of N370S glucocerebrosidase as a Potential Chaperone Treatment of Gaucher Disease: Primary Screen Confirmation;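 for activity change, negative = inhibition: 0% = enzyme with DMSO and -100% = no enzyme basal signal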
Settings: N370S glucocerebrosidase enzyme activity, fluorogenic substrate; series mostly up to 54 µM; activity change, negative = inhibition: at the top concentration
Excerpt: NIH Chemical Genomics Center [NCGC]
NIH Molecular Libraries Probe Production Centers Network [MLPCN]
Assay Submitter (PI): Wei Zheng
Glucocerebrosidase (GC) catalyzes the hydrolysis of beta-glucocerebroside to glucose and ceramide in lysosomes. Mutations in the glucocerebrosidase gene result in Gaucher disease, an autosomal recessive lysosomal storage disorder. Many of the mutations encountered in patients with Gaucher disease are missense alterations that may cause misfolding, decreased stability and/or mistrafficking of this lysosomal protein. […] These inhibitors include iminosugar analogs and three non-iminosugar inhibitors identified from a previous HTS of 62,000 compounds with the wild type recombinant enzyme. However, the enhancement of enzyme activity by the chaperone action of an enzyme inhibitor must be balanced against the direct inhibition of the enzyme. An enzyme activator could also function as a chaperone by binding to the enzyme and helping to correct its misfolding and mistrafficking. While activators for GC have not yet been identified, they may have better therapeutic potential than inhibitors. Therefore the discovery and development of chemical activators may provide a new strategy for the chaperone therapy.
We have optimized a new assay using N370S mutant GC derived from the spleen of a Gaucher patient. […] In addition, the MLPCN compound library has expanded, which increases the chance of finding new and better probes.
NCGC Assay Protocol Summary:
This is a fluorogenic enzyme assay with 4-methylumbelliferyl-beta-D-glucopyranoside as the substrate and N370S glucocerebrosidase from human spleen homogenate as the enzyme preparation. Upon the hydrolysis of this fluorogenic substrate, the resulting product, […] which can be detected by a standard fluorescence plate reader. Data were normalized to the controls for basal activity (without enzyme) and 100% activity (with enzyme). The AC50 values were determined from concentration-response data modeled with the standard Hill equation.
Assay buffer: 50 mM citric acid (titrated with potassium phosphate to pH 5.0), 100 mM potassium chloride, 10 mM sodium chloride, 1 mM magnesium chloride, 0.01% Tween-20.
1536-well assay protocol:
(1) Add 2 ul/well of spleen homogenate (27 ug final)
(2) Add 23 nL compounds in DMSO solution. The final titration was 0.5 nM to 58 uM.
(3) Add 2 ul of substrate (1 mM final)
(4) Incubate at 37C for 40 min.
(5) Add 2 ul stop solution (1M NaOH and 1M Glycine mixture, pH 10)
(6) Detect the assay plate in a ViewLux plate reader (PerkinElmer) with Ex=365 nm and Em=440nm.
Keywords: Glucocerebrosidase, beta-glucosidase, Gaucher Disease, pharmacological chaperone, chaperone therapy, high throughput screening, glucocerebrosidase inhibitor, MLSMR, MLSCN, NIH Roadmap, qHTS and NCGC
Potency is the fitted concentration of half-maximal effect.

Chain of Lysosomal acid glucosylceramidase (Homo sapiens) (P04062 whole entry N409S): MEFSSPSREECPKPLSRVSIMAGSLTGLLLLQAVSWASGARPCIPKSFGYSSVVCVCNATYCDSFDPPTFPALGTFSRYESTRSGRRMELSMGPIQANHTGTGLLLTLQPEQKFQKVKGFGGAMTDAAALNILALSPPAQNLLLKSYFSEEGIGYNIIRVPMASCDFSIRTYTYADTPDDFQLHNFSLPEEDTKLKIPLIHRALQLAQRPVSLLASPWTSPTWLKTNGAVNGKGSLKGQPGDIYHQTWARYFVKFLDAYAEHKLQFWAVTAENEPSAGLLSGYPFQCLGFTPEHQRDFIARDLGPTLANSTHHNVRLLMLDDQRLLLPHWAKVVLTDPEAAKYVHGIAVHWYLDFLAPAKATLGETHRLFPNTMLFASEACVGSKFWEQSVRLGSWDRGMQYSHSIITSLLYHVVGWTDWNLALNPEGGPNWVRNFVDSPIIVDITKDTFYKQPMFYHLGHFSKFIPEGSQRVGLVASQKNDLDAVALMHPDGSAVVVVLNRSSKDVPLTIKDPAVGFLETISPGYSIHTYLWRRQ

SMILES | Potency | activity change, negative = inhibition
CC(C)OCCCNc1nc(-c2ccccc2)nc2ccccc12 | 4.01 µM (active) | –
COc1ccc2cc(C(=O)NCc3ccccc3)c(=O)oc2c1 | – | 1.63% (inactive)
Cc1cc2nn(-c3ccc(Cl)cc3)nc2cc1N | – | 6.68% (inactive)
O=S(=O)(c1nccs1)N1CCN(c2nc(-c3cccs3)nc3ccccc23)CC1 | 7.3 µM (active) | –
Cc1cc(C)cc(N(CC(=O)NC2CCC(C)CC2)S(=O)(=O)c2c(C)[nH]c(=O)[nH]c2=O)c1 (stereo not given) | 2.51 µM (active) | –
CCc1ccc(NC(=O)CN(c2ccc(OC)cc2)S(=O)(=O)c2c(C)[nH]c(=O)[nH]c2=O)cc1 | 6.51 µM (active) | –
CCOC(=O)c1ccc(S(=O)(=O)N2CCN(c3nc(-c4ccccc4)nc4ccccc34)CC2)cc1 | 5.17 µM (active) | –
Cc1ccc(-c2nc(Nc3ccc(O)cc3)c3ccccc3n2)cc1 | 12.7 µM (active) | –
Cc1ccc(S(=O)(=O)N2CCN(c3ccnc(-c4cccs4)n3)CC2)cc1 | 9.19 µM (active) | –
CCCCNC(=S)NCCCc1cnc[nH]1 | – | -23.1% (inactive)
O=S(=O)(c1ccc(OC(F)(F)F)cc1)N1CCN(c2nc(-c3cccs3)nc3ccccc23)CC1 | 2.91 µM (active) | –
Cc1ccc(S(=O)(=O)N2CCN(c3nc(-c4cccs4)nc(C)c3C)CC2)cc1 | 2.84 µM (active) | –
O=S(=O)(c1ccc2c(c1)CCCC2)N1CCN(c2nc(-c3cccs3)nc3ccccc23)CC1 | 0.713 µM (active) | –
CN(CCCN(Cc1ccc(Cl)cc1)c1ccc(Br)cn1)C(=S)NCCCc1cnc[nH]1 | 2.53 µM (active) | –
O=S(=O)(c1ccccc1Br)N1CCN(c2nc(-c3cccs3)nc3ccccc23)CC1 | 1.3 µM (active) | –
O=S(=O)(c1ccc(Cl)cc1)N1CCN(c2nc(-c3ccc(F)cc3)nc3cc(Cl)ccc23)CC1 | – | 1.27% (inactive)
O=[N+]([O-])c1ccccc1S(=O)(=O)N1CCN(c2nc(-c3ccccc3)nc3ccccc23)CC1 | 5.69 µM (active) | –
S=C(NCCCc1cnc[nH]1)NCCCN(Cc1ccc(Cl)cc1)c1ncc(Br)cn1 | 1.79 µM (active) | –
NS(=O)(=O)c1ccc(S(=O)(=O)N2CCN(c3nc(-c4cccs4)nc4ccccc34)CC2)cc1 | 3.26 µM (active) | –
O=S(=O)(c1ccc(F)cc1F)N1CCN(c2nc(-c3cccs3)nc3ccccc23)CC1 | 1.27 µM (active) | –

SMILES | Potency | activity change, negative = inhibition
O=S(=O)(c1ccccc1F)N1CCN(c2nc(-c3cccs3)nc3ccccc23)CC1 | 1.63 µM (active) | –
O=S(=O)(c1ccc(C(F)(F)F)cc1)N1CCN(c2nc(-c3cccs3)nc3ccccc23)CC1 | 2.53 µM (active) | –
O=S(=O)(c1ccc(Cl)cc1)N1CCN(c2nc(-c3cccs3)nc3ccccc23)CC1 | 1.46 µM (active) and 1.13 µM (active) and 1.63 µM (active) | –
CCCCN(CCCNC(=S)NCCCc1cnc[nH]1)c1ccc(Br)cn1 | 8.18 µM (active) | –
O=S(=O)(c1cccc(Br)c1)N1CCN(c2nc(-c3cccs3)nc3ccccc23)CC1 | 2.53 µM (active) | –
O=S(=O)(c1cccc2ccccc12)N1CCN(c2nc(-c3cccs3)nc3ccccc23)CC1 | 0.819 µM (active) | –
Cc1ccc(Nc2cc(C)nc(-c3ccccc3)n2)cc1 | 4.11 µM (active) | –
O=S(=O)(c1ccc2ccccc2c1)N1CCN(c2nc(-c3ccccc3)nc3ccccc23)CC1 | 4.61 µM (active) | –
Cc1ccc(S(=O)(=O)N(C)CCN(C)c2nc(-c3cccs3)nc3ccccc23)cc1 | 2.25 µM (active) | –
S=C(NCCCc1cnc[nH]1)NCCCN(CCc1ccc(Cl)cc1)c1ccc(Br)cn1 | 1.79 µM (active) | –
Cc1cc(C)cc(N(CC(=O)Nc2ccc(Br)cc2)S(=O)(=O)c2c(C)[nH]c(=O)[nH]c2=O)c1 | 2.06 µM (active) | –
O=C(Nc1ccccc1)Nc1ccccc1 | inactive | –
O=S(=O)(c1ccc(F)cc1)N1CCN(c2nc(-c3cccc(Br)c3)nc3ccccc23)CC1 | – | -9.98% (inactive)
Cc1nc2nc(-c3ccc(F)cc3)cn2nc1C | – | 10.6% (inactive)
CN(CCCc1cnc[nH]1)C(=S)NCCCN(Cc1ccc(Cl)cc1)c1ccc(Br)cn1 | 11.4 µM (active) | –
O=S(=O)(c1ccc2ccccc2c1)N1CCN(c2nc(-c3cccs3)nc3ccccc23)CC1 | 0.326 µM (active) | –
O=S(=O)(c1ccccc1)N1CCN(c2nc(-c3cccs3)nc3ccccc23)CC1 | 1.46 µM (active) and 919 nM (active) | –
O=S(=O)(c1ccc2c(c1)OCCO2)N1CCN(c2nc(-c3cccs3)nc3ccccc23)CC1 | 410 nM (active) and 450 nM (active) | –
O=S(=O)(c1ccccc1C(F)(F)F)N1CCN(c2nc(-c3cccs3)nc3ccccc23)CC1 | 0.41 µM (active) | –
O=S(=O)(c1ccc(Cl)cc1)N1CCN(c2nc(-c3ccccc3)nc3ccccc23)CC1 | 5.8 µM (active) | –
